Measurements: PubChem BioAssay AID1159580 (chemical genetic matrix, 2015)
Values joined by “and” are separate entries in the source; they are usually repeats but may differ in a detail not shown here. Equal entries are not always repeated. About 2,000 (36%) of roughly 5,500 compounds were called active. Roughly 18% stayed inconclusive and do not appear here. Rule as the data show it: active = normalized growth mostly below about 0.91 (no sharp cut-off); inconclusive = no clear call, values can overlap the other calls; inactive = mostly above about 0.92. The list shows a part of the results.

Experiment: chemical genetic growth profiling, strain panel (AID 1159580);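 also: tested at 20 µM; growth read once vehicle control cultures reached saturation at 30 °C; 1 = growth at the plate median or of vehicle wells; lower values mean less growth of the strain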
Conditions: growth OD

Measured: normalized growth

C=C1CCC(C2CC(=O)OC2=O)C(=O)CCC2C1CC2(C)C (centres undefined)
inactive: S. cerevisiae deletion strains, locus YAL021C, strain ccr4, active compounds read low 0.991 | S. cerevisiae deletion strains, locus YAL026C, strain drs2, active compounds read low 1 | S. cerevisiae deletion strains, locus YAL030W, strain snc1, active compounds read low 1.01 | S. cerevisiae deletion strains, locus YBL061C, strain skt5, active compounds read low 1 | S. cerevisiae deletion strains, locus YBR009C, strain hhf1, active compounds read low 1 | S. cerevisiae deletion strains, locus YBR021W, strain FUR4, active compounds read low 1 | S. cerevisiae deletion strains, locus YBR023C, strain chs3, active compounds read low 1 | S. cerevisiae deletion strains, locus YBR171W, strain sec66, active compounds read low 1 | S. cerevisiae deletion strains, locus YBR229C, strain ROT2, active compounds read low 1.01 | S. cerevisiae deletion strains, locus YBR231C, strain swc5, active compounds read low 1 | S. cerevisiae deletion strains, locus YBR279W, strain paf1, active compounds read low 1.01 | S. cerevisiae deletion strains, locus YCL011C, strain gbp2, active compounds read low 1 | S. cerevisiae deletion strains, locus YCL016C, strain dcc1, active compounds read low 0.993 | S. cerevisiae deletion strains, locus YCL029C, strain bik1, active compounds read low 1.02 | S. cerevisiae deletion strains, locus YCL069W, strain vba3, active compounds read low 1.02 | S. cerevisiae deletion strains, locus YCR088W, strain abp1, active compounds read low 1.01 | S. cerevisiae deletion strains, locus YDL005C, strain med2, active compounds read low 1.01 | S. cerevisiae deletion strains, locus YDL035C, strain GPR1, active compounds read low 0.995 | S. cerevisiae deletion strains, locus YDL040C, strain nat1, active compounds read low 1.01 | S. cerevisiae deletion strains, locus YDL074C, strain BRE1, active compounds read low 1.03 | S. cerevisiae deletion strains, locus YDL101C, strain DUN1, active compounds read low 1.02 | S. cerevisiae deletion strains, locus YDL134C, strain PPH21, active compounds read low 1.04 | S. cerevisiae deletion strains, locus YDL185W, strain tfp1, active compounds read low 1.02 | S. cerevisiae deletion strains, locus YDL192W, strain arf1, active compounds read low 1.01 | S. cerevisiae deletion strains, locus YDR001C, strain nth1, active compounds read low 1 | S. cerevisiae deletion strains, locus YDR069C, strain doa4, active compounds read low 0.988 | S. cerevisiae deletion strains, locus YDR101C, strain arx1, active compounds read low 0.972 | S. cerevisiae deletion strains, locus YDR137W, strain rgp1, active compounds read low 1.01 | S. cerevisiae deletion strains, locus YDR159W, strain sac3, active compounds read low 0.97 | S. cerevisiae deletion strains, locus YDR162C, strain NBP2, active compounds read low 1 | S. cerevisiae deletion strains, locus YDR195W, strain ref2 0.986 | S. cerevisiae deletion strains, locus YDR297W, strain sur2, active compounds read low 1 | S. cerevisiae deletion strains, locus YDR318W, strain mcm21, active compounds read low 1 | S. cerevisiae deletion strains, locus YDR334W, strain swr1, active compounds read low 1 | S. cerevisiae deletion strains, locus YDR335W, strain msn5, active compounds read low 1.02 | S. cerevisiae deletion strains, locus YDR388W, active compounds read low 1 | S. cerevisiae deletion strains, locus YDR392W, strain spt3, active compounds read low 0.876 | S. cerevisiae deletion strains, locus YDR502C, strain sam2, active compounds read low 1.03 | S. cerevisiae deletion strains, locus YEL003W, strain gim4, active compounds read low 1.01 | S. cerevisiae deletion strains, locus YEL037C, strain rad23, active compounds read low 1.01 | S. cerevisiae deletion strains, locus YEL061C, strain CIN8 (second series), active compounds read low 1.01 | S. cerevisiae deletion strains, locus YER015W, strain faa2, active compounds read low 1.02 | S. cerevisiae deletion strains, locus YER016W, strain bim1, active compounds read low 1 | S. cerevisiae deletion strains, locus YER110C, active compounds read low 1.01 | S. cerevisiae deletion strains, locus YER111C, strain swi4, active compounds read low 1.01 | S. cerevisiae deletion strains, locus YER155C, strain BEM2 (second series), active compounds read low 0.983 | S. cerevisiae deletion strains, locus YER155C, strain BEM2, active compounds read low 1.01 | S. cerevisiae deletion strains, locus YER167W, strain BCK2, active compounds read low 1 | S. cerevisiae deletion strains, locus YFR010W, strain ubp6, active compounds read low 1.01 | S. cerevisiae deletion strains, locus YGL078C, strain dbp3, active compounds read low 1.03 | S. cerevisiae deletion strains, locus YGL086W, strain mad1, active compounds read low 1.01 | S. cerevisiae deletion strains, locus YGL167C, strain pmr1, active compounds read low 1.01 | S. cerevisiae deletion strains, locus YGL173C, strain kem1, active compounds read low 1 | S. cerevisiae deletion strains, locus YGL227W, strain vid30, active compounds read low 1.01 | S. cerevisiae deletion strains, locus YGL240W, strain doc1, active compounds read low 0.987 | S. cerevisiae deletion strains, locus YGL248W, strain PDE1, active compounds read low 1.04 | S. cerevisiae deletion strains, locus YGL253W, strain hxk2, active compounds read low 1.03 | S. cerevisiae deletion strains, locus YGR078C, strain PAC10, active compounds read low 1.04 | S. cerevisiae deletion strains, locus YGR135W, strain pre9, active compounds read low 1.05 | S. cerevisiae deletion strains, locus YGR252W, strain gcn5, active compounds read low 1.09 | S. cerevisiae deletion strains, locus YHR013C, strain ard1, active compounds read low 1.01 | S. cerevisiae deletion strains, locus YHR027C, strain rpn1, active compounds read low 1 | S. cerevisiae deletion strains, locus YHR030C, strain SLT2, active compounds read low 0.975 | S. cerevisiae deletion strains, locus YHR079C, strain IRE1 (second series), active compounds read low 1.01 | S. cerevisiae deletion strains, locus YHR079C, strain IRE1, active compounds read low 0.974 | S. cerevisiae deletion strains, locus YHR094C, strain hxt1, active compounds read low 0.995 | S. cerevisiae deletion strains, locus YHR129C, strain ARP1, active compounds read low 1.02 | S. cerevisiae deletion strains, locus YHR142W, strain chs7, active compounds read low 1.04 | S. cerevisiae deletion strains, locus YHR200W, strain rpn10, active compounds read low 1.03 | S. cerevisiae deletion strains, locus YIL066C, strain RNR3, active compounds read low 1.01 | S. cerevisiae deletion strains, locus YIL073C, strain SPO22, active compounds read low 1.02 | S. cerevisiae deletion strains, locus YIL125W, strain kgd1, active compounds read low 0.98 | S. cerevisiae deletion strains, locus YIR030C, strain dcg1, active compounds read low 1.01 | S. cerevisiae deletion strains, locus YJL092W, strain hpr5, active compounds read low 1.02 | S. cerevisiae deletion strains, locus YJL095W, strain BCK1 (second series), active compounds read low 1 | S. cerevisiae deletion strains, locus YJL095W, strain BCK1, active compounds read low 1.06 and 0.979 | S. cerevisiae deletion strains, locus YJL115W, strain asf1, active compounds read low 0.999 | S. cerevisiae deletion strains, locus YJL129C, strain trk1, active compounds read low 0.989 | S. cerevisiae deletion strains, locus YJL134W, strain LCB3, active compounds read low 0.997 | S. cerevisiae deletion strains, locus YJL154C, strain vps35, active compounds read low 1.02 | S. cerevisiae deletion strains, locus YJL164C, strain tpk1, active compounds read low 1 | S. cerevisiae deletion strains, locus YJL166W, strain qcr8, active compounds read low 1 | S. cerevisiae deletion strains, locus YJL168C, strain set2, active compounds read low 1.02 | S. cerevisiae deletion strains, locus YJL187C, strain SWE1 (second series), active compounds read low 1.04 | S. cerevisiae deletion strains, locus YJR066W, strain TOR1, active compounds read low 0.929 | S. cerevisiae deletion strains, locus YJR075W, strain HOC1, active compounds read low 1.02 | S. cerevisiae deletion strains, locus YKL009W, strain mrt4, active compounds read low 1 | S. cerevisiae deletion strains, locus YKL068W, active compounds read low 1 | S. cerevisiae deletion strains, locus YKL085W, strain MDH1 (second series), active compounds read low 1 | S. cerevisiae deletion strains, locus YKL085W, strain MDH1, active compounds read low 1 | S. cerevisiae deletion strains, locus YKL160W, strain elf1, active compounds read low 1 | S. cerevisiae deletion strains, locus YKR001C, strain vps1, active compounds read low 1 | S. cerevisiae deletion strains, locus YKR026C, strain gcn3, active compounds read low 1.01 | S. cerevisiae deletion strains, locus YKR091W, strain srl3, active compounds read low 1 | S. cerevisiae deletion strains, locus YLL001W, strain dnm1, active compounds read low 1.01 | S. cerevisiae deletion strains, locus YLL026W, active compounds read low 1 | S. cerevisiae deletion strains, locus YLL041C, strain sdh2, active compounds read low 1.01 | S. cerevisiae deletion strains, locus YLR027C, strain aat2, active compounds read low 1.02 | S. cerevisiae deletion strains, locus YLR039C, strain RIC1, active compounds read low 1.04 | S. cerevisiae deletion strains, locus YLR058C, strain SHM2, active compounds read low 1 | S. cerevisiae deletion strains, locus YLR102C, strain apc9, active compounds read low 1.01 | S. cerevisiae deletion strains, locus YLR113W, strain HOG1, active compounds read low 0.946 | S. cerevisiae deletion strains, locus YLR221C, strain rsa3, active compounds read low 0.99 | S. cerevisiae deletion strains, locus YLR258W, strain gsy2, active compounds read low 1.03 | S. cerevisiae deletion strains, locus YLR262C, strain YPT6 (second series), active compounds read low 0.993 | S. cerevisiae deletion strains, locus YLR268W, strain sec22, active compounds read low 0.975 | S. cerevisiae deletion strains, locus YLR320W, strain mms22, active compounds read low 0.999 | S. cerevisiae deletion strains, locus YLR330W, strain CHS5, active compounds read low 1.01 | S. cerevisiae deletion strains, locus YLR342W, strain FKS1, active compounds read low 1 | S. cerevisiae deletion strains, locus YLR357W, strain rsc2, active compounds read low 1.03 | S. cerevisiae deletion strains, locus YLR370C, strain arc18, active compounds read low 1.01 | S. cerevisiae deletion strains, locus YLR371W, strain rom2, active compounds read low 0.997 | S. cerevisiae deletion strains, locus YLR384C, strain iki3, active compounds read low 1.01 | S. cerevisiae deletion strains, locus YLR418C, strain cdc73, active compounds read low 1.09 | S. cerevisiae deletion strains, locus YML016C, strain PPZ1, active compounds read low 1.01 | S. cerevisiae deletion strains, locus YML032C, strain rad52, active compounds read low 0.999 | S. cerevisiae deletion strains, locus YML120C, strain ndi1, active compounds read low 1 | S. cerevisiae deletion strains, locus YML124C, strain tub3, active compounds read low 1 | S. cerevisiae deletion strains, locus YMR058W, strain fet3, active compounds read low 1.02 | S. cerevisiae deletion strains, locus YMR078C, strain ctf18, active compounds read low 1 | S. cerevisiae deletion strains, locus YMR125W, strain sto1, active compounds read low 1 | S. cerevisiae deletion strains, locus YMR129W, active compounds read low 1.01 | S. cerevisiae deletion strains, locus YMR205C, strain PFK2, active compounds read low 0.98 | S. cerevisiae deletion strains, locus YMR223W, strain ubp8, active compounds read low 1.01 | S. cerevisiae deletion strains, locus YMR231W, strain pep5, active compounds read low 0.991 | S. cerevisiae deletion strains, locus YMR263W, strain SAP30, active compounds read low 1.01 | S. cerevisiae deletion strains, locus YMR307W, strain GAS1, active compounds read low 1.06 | S. cerevisiae deletion strains, locus YNL067W, strain RPL9B, active compounds read low 1.02 | S. cerevisiae deletion strains, locus YNL071W, strain lat1, active compounds read low 1.01 | S. cerevisiae deletion strains, locus YNL153C, strain GIM3, active compounds read low 1.03 | S. cerevisiae deletion strains, locus YNL183C, strain NPR1, active compounds read low 0.937 | S. cerevisiae deletion strains, locus YNL209W, strain ssb2, active compounds read low 1 | S. cerevisiae deletion strains, locus YNL233W, strain BNI4, active compounds read low 1.04 | S. cerevisiae deletion strains, locus YNL248C, strain rpa49, active compounds read low 0.928 | S. cerevisiae deletion strains, locus YNL250W, strain rad50, active compounds read low 1.03 | S. cerevisiae deletion strains, locus YNL271C, strain bni1, active compounds read low 1.01 | S. cerevisiae deletion strains, locus YNL298W, strain CLA4, active compounds read low 0.993 | S. cerevisiae deletion strains, locus YNL307C, strain MCK1, active compounds read low 1.01 | S. cerevisiae deletion strains, locus YNL322C, strain KRE1 (second series), active compounds read low 0.989 | S. cerevisiae deletion strains, locus YNR049C, strain mso1, active compounds read low 1.01 | S. cerevisiae deletion strains, locus YNR052C, strain pop2, active compounds read low 1.01 | S. cerevisiae deletion strains, locus YOL012C, strain htz1 0.988 | S. cerevisiae deletion strains, locus YOL147C, strain pex11, active compounds read low 1 | S. cerevisiae deletion strains, locus YOR001W, strain rrp6, active compounds read low 0.976 | S. cerevisiae deletion strains, locus YOR061W, strain CKA2, active compounds read low 0.991 | S. cerevisiae deletion strains, locus YOR069W, strain VPS5, active compounds read low 1.01 | S. cerevisiae deletion strains, locus YOR070C, strain gyp1, active compounds read low 1.02 | S. cerevisiae deletion strains, locus YOR080W, strain dia2, active compounds read low 0.993 | S. cerevisiae deletion strains, locus YOR083W, strain WHI5, active compounds read low 0.997 | S. cerevisiae deletion strains, locus YOR106W, strain vam3, active compounds read low 1.02 | S. cerevisiae deletion strains, locus YOR136W, strain idh2, active compounds read low 1.01 | S. cerevisiae deletion strains, locus YOR144C, strain elg1, active compounds read low 0.996 | S. cerevisiae deletion strains, locus YOR184W, strain ser1, active compounds read low 0.98 | S. cerevisiae deletion strains, locus YOR231W, strain MKK1, active compounds read low 0.964 | S. cerevisiae deletion strains, locus YOR265W, strain rbl2, active compounds read low 0.995 | S. cerevisiae deletion strains, locus YOR270C, strain vph1, active compounds read low 1.01 | S. cerevisiae deletion strains, locus YOR290C, strain snf2, active compounds read low 0.952 | S. cerevisiae deletion strains, locus YOR316C, strain cot1, active compounds read low 1.02 | S. cerevisiae deletion strains, locus YPL051W, strain arl3, active compounds read low 1 | S. cerevisiae deletion strains, locus YPL078C, strain atp4, active compounds read low 1 | S. cerevisiae deletion strains, locus YPL106C, strain sse1, active compounds read low 1 | S. cerevisiae deletion strains, locus YPL240C, strain hsp82, active compounds read low 1 | S. cerevisiae deletion strains, locus YPL256C, strain CLN2, active compounds read low 0.962 | S. cerevisiae deletion strains, locus YPR119W, strain clb2, active compounds read low 1 | S. cerevisiae deletion strains, locus YPR141C, strain kar3, active compounds read low 1 | S. cerevisiae deletion strains, locus YPR163C, strain tif3, active compounds read low 1 | S. cerevisiae deletion strains, locus YPR167C, strain met16, active compounds read low 1 | S. cerevisiae deletion strains, strain wtn01, active compounds read low 0.997 | S. cerevisiae strains, strain wild type, active compounds read low 0.999
